Experimental data reported in PubChem BioAssay AID624330 (Southern Research Specialized Biocontainment Screening …, 2012).
Where “and” joins values, the source holds several entries; their conditions need not be identical. Equal values may be shown once. In all, about 340,000 compounds went through this assay and about 2,100 (0.62%) were called active.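 Rule for the calls: active = first-screen hits whose inhibition reached a set limit at any dose in the follow-up dose series; inconclusive = inhibition above the set first-screen limit but never retested; inactive = the rest.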 Not all results are given here. Potency and affinity values are given separately.

Each molecule was assayed against Rac GTPase-activating protein 1 (Homo sapiens) (UniProt Q9H0H5) (assay: MgcRacGAP GTPase-activating activity inhibitors, confirmation, biochemical, ADP Hunter fluorescence, primary and confirmatory (AID 624330;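 note: fluorescence reports GDP produced by GAP-driven GTP hydrolysis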)). Conditions: MgcRacGAP-stimulated Rac1 GTP hydrolysis, at 30 µM, stronger effect = higher value, GST-tagged Rac1 F28L mutant substrate.
Chain of Rac GTPase-activating protein 1 (Homo sapiens) (Q9H0H5 whole entry, looked up): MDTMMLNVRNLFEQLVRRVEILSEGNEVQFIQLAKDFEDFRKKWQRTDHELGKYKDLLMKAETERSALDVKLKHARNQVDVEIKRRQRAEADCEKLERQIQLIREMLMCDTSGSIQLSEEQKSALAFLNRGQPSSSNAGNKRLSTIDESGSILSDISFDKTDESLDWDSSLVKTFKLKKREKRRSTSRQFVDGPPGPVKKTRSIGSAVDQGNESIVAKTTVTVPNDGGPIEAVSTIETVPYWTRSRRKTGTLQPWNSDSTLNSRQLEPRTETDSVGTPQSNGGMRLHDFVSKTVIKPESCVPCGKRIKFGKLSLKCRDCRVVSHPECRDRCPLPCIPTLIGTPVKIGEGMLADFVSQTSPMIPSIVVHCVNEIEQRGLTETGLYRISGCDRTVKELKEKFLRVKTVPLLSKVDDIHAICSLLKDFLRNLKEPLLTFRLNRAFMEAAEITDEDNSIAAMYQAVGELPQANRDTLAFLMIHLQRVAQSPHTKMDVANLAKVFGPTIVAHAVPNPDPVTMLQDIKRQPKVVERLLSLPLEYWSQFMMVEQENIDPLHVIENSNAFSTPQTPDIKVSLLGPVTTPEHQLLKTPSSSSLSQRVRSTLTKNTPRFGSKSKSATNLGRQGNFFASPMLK

inhibition, inactive:
O=CNc1ccccc1Oc1ccccc1 8.55%
Cc1ccc(N(C(=O)c2snc(C(N)=O)c2N)C(C(=O)NC2CCCC2)c2ccc(C)o2)cc1 (stereo not drawn) 2.21%
CC(=O)c1ccc(NC(=O)CSc2nnc(C3CC3)n2C)cc1 -6.69%
O=C(CSc1cn(CCNC(=O)c2ccc3ccccc3c2)c2ccccc12)NCc1ccco1 11.1%
CC(C)C(=O)Nc1ccc2c(c1)nc1n2CCSC1 5.79%
Cc1ccccc1OCC(O)CN1CCC(C)CC1 (stereo not drawn) 8.53%
CC1CCN(CC(O)COc2ccc(OCC(O)CN3CCC(C)CC3)cc2)CC1 (stereo not drawn) 15.7%
Cn1ccnc1C(=O)c1cc(SCC(=O)N2CCOCC2)nc2ccccc12 -0.39%
S=C1SC2(CCCCCC2)NC2=C1CCCCC2 8.68%
CCOC(=O)CCSc1nc(C)c2cc(C)ccc2n1 5.59%
Cc1c(O)ccc2c(=O)c(Oc3ccccc3)coc12 9.78%
Cc1ccc(Oc2coc3cc(OC(=O)c4cccs4)ccc3c2=O)cc1 1.09%
CC1NC(=O)c2cc3ccccc3cc2-n2c1nc1cc(Cl)ccc1c2=O (stereo not drawn) 9.82%
CC(Oc1ccc(Cl)cc1)C(=O)Nc1ccccc1N1CCOCC1 (stereo not drawn) 2.3%
NN1C(=O)/C(=C2/Sc3ccccc3N2CCCS(=O)(=O)O)SC1=S 12.5%
CCN1/C(=C2/SC(=S)NC2=O)Sc2ccccc21 1.71%
CCOC(=O)N1CCN(S(=O)(=O)c2c(C)nc3sccn3c2=O)CC1 8.06%
COc1ccc(C=C2CS(=O)(=O)CC(=Cc3ccc(OC)cc3)C2=O)cc1 8.37%
O=C1/C(=C\c2ccc([N+](=O)[O-])cc2)CCc2ccccc21 2.14%
O=[N+]([O-])c1ccc(N2CCN(S(=O)(=O)c3ccc(Cl)c(Cl)c3)CC2)cc1NCCN1CCOCC1 -6.11%
COc1ccccc1NC(=O)c1cc2ccc(O)cc2o/c1=N\O 16.6%
COc1ccc2o/c(=N\O)c(C(=O)Nc3ccc(C)cc3)cc2c1 6.76%
CCOC(=O)C1=CN(Cc2cccc(-c3ccc(F)cc3)c2)S(=O)(=O)N(C)C1C (stereo not drawn) 8.9%
Cc1cc(C)nc(Nc2ccc(Cl)cc2C)n1 4.71%
Cc1nc2sc(C(c3cccs3)N3CCC4(CC3)OCCO4)c(O)n2n1 (stereo not drawn) 1.65%
Cc1cc(C)c2ccc(=O)n(CC(=O)N/N=C/c3ccccc3Cl)c2n1 5.91%
Cc1ccc(C)c2c1[nH]c1ccccc12 10.6%
COc1cc2[nH]c3ccccc3c2cc1C -5.8%
Cc1ccc(C(C)C)c(OC/C(O)=C(\C#N)c2nc3ccccc3[nH]2)c1 6.88%
CC1(C)C(c2ccccc2)=[N+]([O-])C2(CCCCC2=O)N1O (stereo not drawn) 1.13%
CCOC(=O)C1CCN(S(=O)(=O)CCNC(=O)c2ccc(F)cc2)CC1 6.46%
O=S(=O)(O)c1cc(O)ccc1O 4.04%
Oc1ccc(N=Nc2ccc(Br)cc2)c(O)c1 12.2%
O=[N+]([O-])c1ccc(N=Nc2ccc(O)cc2O)cc1 7.64%
O=S(=O)(O)c1cccc2c(N=Nc3ccc(O)c4ncccc34)cccc12 18.4%
O=C(Cc1ccc(F)cc1)NC(Cc1c[nH]c2ccccc12)C(=O)O (stereo not drawn) -3.39%
Cc1c(Cl)cnc(NC(=O)CSc2nnnn2C)c1Cl 3.41%
OCCN1CCN(CCCN2c3ccccc3Sc3ccc(Cl)cc32)CC1 31.9%
CN(C)CCCN1c2ccccc2Sc2ccc(Cl)cc21 22% and 17.9%
CC(=O)c1ccc2c(c1)N(CCCN(C)C)c1ccccc1S2 12.4%
CN1CCN(CCCN2c3ccccc3Sc3ccc(C(F)(F)F)cc32)CC1 7.89% and 12.7% and 6.18%
CNc1ccc(/C=C/C(=O)c2cccc3ccccc23)cc1[N+](=O)[O-] 1.28%
CCN(C(=O)COC(=O)/C=C/c1c(C)nn(-c2ccccc2)c1C)C1CCS(=O)(=O)C1 (stereo not drawn) 5.67%
CC(=O)c1ccc(NC(=O)CN2CCN(c3ccccc3)CC2)cc1 5.48%
CC[C@H](C)NC(=O)CCCCCn1c(=S)[nH]c2c([nH]c3ccc(OC)cc32)c1=O 3.32%
COc1ccc2[nH]c3c(=O)n(CCCCC(=O)N4CCCC4)c(=S)[nH]c3c2c1 23.1%
COc1ccc2[nH]c3c(=O)n(Cc4ccc(C(=O)N5CCCCCC5)cc4)c(=S)[nH]c3c2c1 6.08%
COc1ccc2[nH]c3c(=O)n(Cc4ccc(C(=O)N5CCCC5)cc4)c(=S)[nH]c3c2c1 4.08%
CC(C)(CO)CNC(=O)CCc1nnc(-c2ccc(-c3ccccc3)cc2)o1 9.2%
CC(OC(=O)c1ccc(-c2ccc(O)cc2)cc1)C(=O)NC1CCCCC1C (stereo not drawn) 8.27%
CC(C)CN1CCC(Oc2cccc(C(=O)NCCc3ccccc3)c2)CC1 11.2%
CC(=O)c1sc(NC(=O)c2cccc(N3C(=O)CCC3=O)c2)nc1-c1ccccc1 2.55%
C[C@@H]1CN([C@@H](C)CO)C(=O)CCCn2nncc2CO[C@H]1CN(C)S(=O)(=O)c1ccc2c(c1)OCCCO2 7.05%
Cc1ccc([C@@H]2C[C@H]3[C@@H](CN2S(=O)(=O)c2ccc(Cl)cc2)C(=O)C[C@@H](c2ccccc2)N3S(=O)(=O)c2ccc(C)cc2)cc1 17.6%
Cc1ccc(C2/C=C\CC(NC(=O)OCC3c4ccccc4-c4ccccc43)CC(=O)N2Cc2ccccc2)cc1 (stereo not drawn) 7.21%
Cc1c(-c2ccccc2)cn2c1-c1ccc(C)n1CC2 5.62%
CCCC1=[N+](CC(C)=O)CCn2c(C)ccc21 -4.62%
COc1cc2c(cc1NC(=O)CSc1nc3cc(Cl)ccc3s1)oc1ccccc12 5.98%
CCc1ccc(-c2nn(Cc3ccccc3)cc2C(=O)NCC2CCCO2)cc1 (stereo not drawn) 0.77%
CC(=O)Nc1ccc(/C=N/NC(=O)c2cc(-c3ccco3)nc3ccccc23)cc1 6.26%
O=C(N/N=C/c1cccc(F)c1)c1cc(-c2ccco2)nc2ccccc12 7.31%
CSc1nc(C)c(C(=O)C[n+]2ccccc2)cc1C#N 5.97%
FC(F)(F)c1cccc(N2CCN(Cc3ccoc3)CC2)c1 9.97%
COc1ccc(-n2c(=S)[nH]c3cc(C(=O)O)ccc3c2=O)cc1 1.88%
COc1ccc(N=Nc2ccc(N)nc2N)cc1 18.6%
COc1cc(S(N)(=O)=O)c(OC)cc1N 7.46%
COc1ccc(OC)c(N)c1 18.5%
Cc1cc(N=Nc2c(O)c3ccccc3[nH]c2=O)ccc1N=Nc1ccc(C(=O)N(C)C)cc1 6.51%
COc1ccc(C(=O)c2ccc(OC)c(N)c2)cc1N 4.59%
Cc1ccc(N=Nc2ccc(N)cc2C)c(S(N)(=O)=O)c1 13.8%
CCCNS(=O)(=O)c1ccc(CCC(=O)NCCc2ccc(OC)c(OC)c2)cc1 1.4%
NC(N)=NC1=NC(=O)/C(=C/c2ccccc2-n2cccn2)S1 10.9%
CC1(C)CC(=O)C(C=Nc2ccc(NC3=C(C#N)C(=O)CC(C)(C)C3)cc2)=C(O)C1 7.44%
CC(/C=N/O)Cc1ccc2c(c1)OCO2 (stereo not drawn) 2.11%
COc1ccc(C2C(C(=O)NCc3ccco3)c3ccccc3C(=O)N2C)cc1 (stereo not drawn) 0.04%
CC1=C(C(=O)N(C)C)CC(CC(=O)NC2CCCC2)C(=O)N1CCC1=CCCCC1 (stereo not drawn) 14.5%
O=C(CNC(=O)c1ccccc1Br)N/N=C/c1cccs1 0.32%
CCn1c2ccccc2c2cc(CNCCCN3CCOCC3)ccc21 20.3%
COc1ccc(CNCc2ccc3ccccc3c2)c(OC)c1 28.9%
CCCC(=O)Nc1ccc2c(c1)c1ccccc1n2CC 10.5%
CCn1c2ccccc2c2cc(CC(N)=O)ccc21 8.07%
CCn1c2ccccc2c2cc(NC(C)=O)ccc21 6.13%
CCn1c2ccccc2c(=O)c2ccccc21 5.08%
COc1cccc(CNCc2ccc(OC)cc2OC)c1 22.9%
CCn1c2ccccc2c2cc(NC(=O)CC(C)=O)ccc21 8.51%
CC1=CC(C)(C)NC(=S)N1c1cccc2ccccc12 12.8%
O=C(O)CSc1nnc(Nc2ccccc2)n1-c1ccccc1 1.56%
COc1ccc(/C=C2\SC(=S)N(CC(=O)OCC(=O)Nc3ccc(C)cc3Cl)C2=O)cc1 1.09%
CN1C[C@@H]2[C@@H]3C(=O)N(Cc4ccccc4)C(=O)[C@@H]3[C@](C)(C1=O)N2C(=O)c1ccc(Br)cc1 5.77%
CCC(C(=O)OCC(=O)c1ccc(OC)cc1OC)c1ccccc1 (stereo not drawn) 5.77%
COc1ccccc1C(=O)NC(=O)COC(=O)c1nc(Cl)ccc1Cl 8.9%
Cc1cc(F)ccc1S(=O)(=O)N1CCCOC1CNC(=O)C(=O)NCc1ccc2c(c1)OCO2 (stereo not drawn) 2.65%
CCOC(=O)c1ccc(NC(=O)CC2OCCN(CC)C2=O)cc1 (stereo not drawn) 7.78%
